From the supplement of paper PMC10849652
Targets with a hit are over-represented here; the source holds about 7,900 in all. About 0.6% of all pairs of compound and target were hits. A number with no mark means an inactive call.

Assays:
Assay in all cases: log2 fold change, soluble protein after heating vs DMSO (PISA); higher = thermal stabilisation; K562 cells, 10 uM, 30 min; active = over 0.2 and 3.5 SD of the protein, either way, in both replicates (recomputed)
[1] = compound: CS(=O)(=O)c1ccc(-c2cnc(N)c(C(=O)Nc3ccccc3)n2)cc1
Outline: (§1)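 K562 cells at 2×10^6 cells/mL were given 10 μM compound for 30 min. Aliquots then went through 3 min of heating across 48°C-58°C, were pooled, and were extracted in PBS with 0.5% NP-40 at 4°C, and the supernatant after 21,000xg for 90 min was quantified by TMTpro 16plex LC-MS/MS with channel sums equalised. Thermal stability relative to control samples, from duplicates, is given as log2 fold change.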

crizotinib = compound: C[C@@H](Oc1cc(-c2cnn(C3CCNCC3)c2)cnc1N)c1c(Cl)ccc(F)c1Cl [crizotinib]
Outline: as §1

[2] = compound: C[C@@H]1COCCN1C2=NC(=NC(=C2)C3(CC3)S(=O)(=O)C)C4=C5C=CNC5=CC=C4
Outline: as §1

[3] = compound: C[C@H](C1=CC=C(C=C1)C(=O)NC2=C3C=CNC3=NC=C2)N
Outline: as §1

duvelisib = compound: C[C@H](Nc1ncnc2nc[nH]c12)c1cc2cccc(Cl)c2c(=O)n1-c1ccccc1 [duvelisib]
Outline: as §1

gandotinib = compound: Cc1cc(Nc2cc(CN3CCOCC3)c3nc(C)c(Cc4ccc(Cl)cc4F)n3n2)n[nH]1 [gandotinib]
Outline: as §1

tozasertib = compound: Cc1cc(Nc2cc(N3CCN(C)CC3)nc(Sc3ccc(NC(=O)C4CC4)cc3)n2)n[nH]1 [tozasertib]
Outline: as §1

[4] = compound: Cc1cc(SCc2sc(-c3ccc(C(F)(F)F)cc3)nc2C)ccc1OCC(=O)O
Outline: as §1

doramapimod = compound: Cc1ccc(-n2nc(C(C)(C)C)cc2NC(=O)Nc2ccc(OCCN3CCOCC3)c3ccccc23)cc1 [doramapimod]
Outline: as §1

ispinesib = compound: Cc1ccc(C(=O)N(CCCN)[C@@H](c2nc3cc(Cl)ccc3c(=O)n2Cc2ccccc2)C(C)C)cc1 [ispinesib]
Outline: as §1

bafetinib = compound: Cc1ccc(NC(=O)c2ccc(CN3CC[C@H](N(C)C)C3)c(C(F)(F)F)c2)cc1Nc1nccc(-c2cncnc2)n1 [bafetinib]
Outline: as §1

[5] = compound: Cc1cccc(CC(=O)N2CCc3c2ccc(-c2cn(C)c4ncnc(N)c24)c3F)n1
Outline: as §1

nilotinib = compound: Cc1cn(-c2cc(NC(=O)c3ccc(C)c(Nc4nccc(-c5cccnc5)n4)c3)cc(C(F)(F)F)c2)cn1 [nilotinib]
Outline: as §1

[6] = compound: Cc1nc(Nc2n[nH]c3c2CN(C(=O)N[C@H](CN(C)C)c2ccccc2)C3(C)C)c2sccc2n1
Outline: as §1

dasatinib = compound: Cc1nc(Nc2ncc(C(=O)Nc3c(C)cccc3Cl)s2)cc(N2CCN(CCO)CC2)n1 [dasatinib]
Outline: as §1

[7] = compound: Cc1ncc(-c2ccnc(Nc3ccc(S(C)(=O)=O)cc3)n2)n1C(C)C
Outline: as §1

[8] = compound: Cn1cc(-c2ccc3c(c2)CCN3C(=O)Cc2cccc(C(F)(F)F)c2)c2c(N)ncnc21
Outline: as §1

[9] = compound: Cn1cc(-c2ccc3nnc(C(F)(F)c4ccc5ncccc5c4)n3n2)cn1
Outline: as §1

tipifarnib = compound: Cn1cncc1[C@@](N)(c1ccc(Cl)cc1)c1ccc2c(c1)c(-c1cccc(Cl)c1)cc(=O)n2C [tipifarnib]
Outline: as §1

mubritinib = compound: FC(F)(F)c1ccc(/C=C/c2nc(COc3ccc(CCCCn4ccnn4)cc3)co2)cc1 [mubritinib]
Outline: as §1

UniProt Q8WVY7, sequence (Q8WVY7 whole entry, looked up): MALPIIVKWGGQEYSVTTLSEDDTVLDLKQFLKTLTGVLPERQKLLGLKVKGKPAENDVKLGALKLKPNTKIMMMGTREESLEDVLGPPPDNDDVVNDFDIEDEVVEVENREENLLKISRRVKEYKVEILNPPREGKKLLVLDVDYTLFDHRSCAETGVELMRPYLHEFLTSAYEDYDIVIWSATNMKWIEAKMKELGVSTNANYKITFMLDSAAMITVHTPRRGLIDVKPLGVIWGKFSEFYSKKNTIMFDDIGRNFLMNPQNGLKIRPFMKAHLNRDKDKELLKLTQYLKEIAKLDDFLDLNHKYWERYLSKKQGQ
UniProt Q93008, sequence (Q93008 whole entry, looked up): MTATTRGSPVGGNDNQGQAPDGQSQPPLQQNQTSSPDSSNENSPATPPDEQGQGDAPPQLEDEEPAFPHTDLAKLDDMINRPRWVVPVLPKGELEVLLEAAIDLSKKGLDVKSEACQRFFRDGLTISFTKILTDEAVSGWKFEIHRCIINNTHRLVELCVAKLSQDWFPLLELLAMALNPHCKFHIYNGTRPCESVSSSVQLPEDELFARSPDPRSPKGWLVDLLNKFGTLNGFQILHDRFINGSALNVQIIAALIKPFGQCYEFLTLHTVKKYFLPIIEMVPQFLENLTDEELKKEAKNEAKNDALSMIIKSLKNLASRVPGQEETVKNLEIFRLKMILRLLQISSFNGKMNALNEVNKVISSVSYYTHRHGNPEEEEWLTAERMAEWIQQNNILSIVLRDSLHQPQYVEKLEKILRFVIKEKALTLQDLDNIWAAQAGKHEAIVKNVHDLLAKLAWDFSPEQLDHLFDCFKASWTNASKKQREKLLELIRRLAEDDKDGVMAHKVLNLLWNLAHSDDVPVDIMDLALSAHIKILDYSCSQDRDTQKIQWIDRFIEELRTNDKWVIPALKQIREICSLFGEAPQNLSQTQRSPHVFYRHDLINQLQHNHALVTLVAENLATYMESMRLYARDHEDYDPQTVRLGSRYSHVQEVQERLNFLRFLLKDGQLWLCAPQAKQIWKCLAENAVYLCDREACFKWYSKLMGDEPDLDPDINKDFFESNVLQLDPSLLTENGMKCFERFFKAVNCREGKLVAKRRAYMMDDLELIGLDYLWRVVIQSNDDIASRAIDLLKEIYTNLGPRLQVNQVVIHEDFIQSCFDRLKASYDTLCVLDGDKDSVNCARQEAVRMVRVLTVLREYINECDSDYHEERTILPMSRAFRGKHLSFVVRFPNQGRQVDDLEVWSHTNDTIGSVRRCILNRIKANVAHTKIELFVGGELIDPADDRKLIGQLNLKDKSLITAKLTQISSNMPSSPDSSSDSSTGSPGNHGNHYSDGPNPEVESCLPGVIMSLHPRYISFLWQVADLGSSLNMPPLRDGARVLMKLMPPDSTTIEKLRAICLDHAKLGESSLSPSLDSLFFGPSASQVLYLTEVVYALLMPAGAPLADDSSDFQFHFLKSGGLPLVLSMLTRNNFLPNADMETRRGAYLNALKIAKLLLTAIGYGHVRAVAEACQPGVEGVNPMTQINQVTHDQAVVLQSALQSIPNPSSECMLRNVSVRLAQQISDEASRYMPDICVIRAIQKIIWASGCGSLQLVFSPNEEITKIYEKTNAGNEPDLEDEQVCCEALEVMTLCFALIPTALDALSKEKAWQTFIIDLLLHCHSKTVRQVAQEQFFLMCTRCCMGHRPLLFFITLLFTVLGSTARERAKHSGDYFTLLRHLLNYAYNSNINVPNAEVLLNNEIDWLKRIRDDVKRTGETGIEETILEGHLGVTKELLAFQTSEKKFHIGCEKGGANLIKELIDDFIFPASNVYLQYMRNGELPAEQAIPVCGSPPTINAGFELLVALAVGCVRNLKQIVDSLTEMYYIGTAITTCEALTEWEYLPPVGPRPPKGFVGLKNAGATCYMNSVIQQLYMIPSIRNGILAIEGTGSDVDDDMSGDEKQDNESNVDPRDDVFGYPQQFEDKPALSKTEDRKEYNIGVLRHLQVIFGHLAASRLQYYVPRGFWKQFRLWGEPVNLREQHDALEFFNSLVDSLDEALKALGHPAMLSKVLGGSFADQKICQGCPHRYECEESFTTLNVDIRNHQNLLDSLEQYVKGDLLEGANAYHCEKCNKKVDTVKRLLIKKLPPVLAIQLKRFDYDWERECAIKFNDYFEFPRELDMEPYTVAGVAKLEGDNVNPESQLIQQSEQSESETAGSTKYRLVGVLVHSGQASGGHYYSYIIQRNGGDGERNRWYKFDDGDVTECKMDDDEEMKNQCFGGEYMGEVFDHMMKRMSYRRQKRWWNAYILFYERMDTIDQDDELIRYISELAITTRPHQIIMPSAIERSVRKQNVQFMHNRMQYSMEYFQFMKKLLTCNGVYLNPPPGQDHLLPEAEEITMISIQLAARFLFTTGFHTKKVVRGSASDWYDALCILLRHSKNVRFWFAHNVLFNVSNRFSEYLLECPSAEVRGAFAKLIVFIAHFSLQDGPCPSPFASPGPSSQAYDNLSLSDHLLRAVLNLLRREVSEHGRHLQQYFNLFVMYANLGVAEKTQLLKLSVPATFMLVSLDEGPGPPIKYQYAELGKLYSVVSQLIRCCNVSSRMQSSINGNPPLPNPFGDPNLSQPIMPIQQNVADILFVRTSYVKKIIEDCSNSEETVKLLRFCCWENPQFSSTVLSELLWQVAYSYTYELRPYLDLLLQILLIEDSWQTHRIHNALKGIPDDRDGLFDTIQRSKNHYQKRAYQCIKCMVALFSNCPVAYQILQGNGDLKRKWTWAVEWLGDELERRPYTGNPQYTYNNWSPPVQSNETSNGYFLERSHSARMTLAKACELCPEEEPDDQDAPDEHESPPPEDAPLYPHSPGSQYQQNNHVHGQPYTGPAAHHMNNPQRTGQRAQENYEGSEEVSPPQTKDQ
UniProt Q16881, sequence (Q16881 whole entry, looked up): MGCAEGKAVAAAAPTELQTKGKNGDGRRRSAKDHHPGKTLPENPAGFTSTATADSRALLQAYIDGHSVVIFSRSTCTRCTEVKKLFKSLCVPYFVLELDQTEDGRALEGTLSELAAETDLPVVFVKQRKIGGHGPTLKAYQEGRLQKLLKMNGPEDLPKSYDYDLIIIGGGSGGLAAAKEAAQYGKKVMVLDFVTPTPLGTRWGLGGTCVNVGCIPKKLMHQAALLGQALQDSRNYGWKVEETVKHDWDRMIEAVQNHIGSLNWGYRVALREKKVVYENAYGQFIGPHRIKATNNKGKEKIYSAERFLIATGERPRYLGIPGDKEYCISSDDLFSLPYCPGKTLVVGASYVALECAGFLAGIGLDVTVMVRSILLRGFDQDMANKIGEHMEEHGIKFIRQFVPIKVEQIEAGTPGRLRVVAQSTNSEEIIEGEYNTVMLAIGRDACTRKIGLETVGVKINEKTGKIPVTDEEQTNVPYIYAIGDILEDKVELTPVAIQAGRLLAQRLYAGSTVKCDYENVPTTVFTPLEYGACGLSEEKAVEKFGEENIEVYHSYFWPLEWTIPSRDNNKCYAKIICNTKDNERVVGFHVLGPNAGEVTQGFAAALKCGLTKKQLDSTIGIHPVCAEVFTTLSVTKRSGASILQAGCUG
UniProt P13010, sequence (P13010 whole entry, looked up): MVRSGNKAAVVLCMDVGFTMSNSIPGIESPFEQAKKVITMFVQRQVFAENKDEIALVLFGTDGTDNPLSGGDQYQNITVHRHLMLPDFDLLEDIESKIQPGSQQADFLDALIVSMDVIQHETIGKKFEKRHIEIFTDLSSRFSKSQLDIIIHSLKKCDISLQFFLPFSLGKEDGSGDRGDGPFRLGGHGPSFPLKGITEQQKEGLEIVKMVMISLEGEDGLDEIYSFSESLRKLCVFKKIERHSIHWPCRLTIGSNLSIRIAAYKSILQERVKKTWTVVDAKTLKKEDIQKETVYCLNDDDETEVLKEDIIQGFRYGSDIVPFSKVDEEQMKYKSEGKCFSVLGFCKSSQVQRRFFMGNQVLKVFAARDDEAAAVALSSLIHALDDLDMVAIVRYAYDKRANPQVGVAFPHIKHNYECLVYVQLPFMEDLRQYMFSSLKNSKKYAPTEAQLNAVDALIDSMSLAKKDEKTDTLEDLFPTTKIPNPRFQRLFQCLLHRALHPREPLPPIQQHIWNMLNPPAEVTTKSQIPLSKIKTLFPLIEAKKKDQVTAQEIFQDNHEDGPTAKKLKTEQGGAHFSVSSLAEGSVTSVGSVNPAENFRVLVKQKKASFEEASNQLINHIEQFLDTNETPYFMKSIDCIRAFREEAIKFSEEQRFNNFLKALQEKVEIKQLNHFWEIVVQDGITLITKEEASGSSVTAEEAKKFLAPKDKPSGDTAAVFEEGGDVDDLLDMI
UniProt O95379, sequence (O95379 whole entry, looked up): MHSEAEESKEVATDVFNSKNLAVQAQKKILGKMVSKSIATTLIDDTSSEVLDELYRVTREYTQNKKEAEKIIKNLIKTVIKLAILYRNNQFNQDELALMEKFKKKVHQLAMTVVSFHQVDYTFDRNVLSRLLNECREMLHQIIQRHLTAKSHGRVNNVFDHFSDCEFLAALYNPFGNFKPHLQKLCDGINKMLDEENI
UniProt Q96AX1, sequence (Q96AX1 whole entry, looked up): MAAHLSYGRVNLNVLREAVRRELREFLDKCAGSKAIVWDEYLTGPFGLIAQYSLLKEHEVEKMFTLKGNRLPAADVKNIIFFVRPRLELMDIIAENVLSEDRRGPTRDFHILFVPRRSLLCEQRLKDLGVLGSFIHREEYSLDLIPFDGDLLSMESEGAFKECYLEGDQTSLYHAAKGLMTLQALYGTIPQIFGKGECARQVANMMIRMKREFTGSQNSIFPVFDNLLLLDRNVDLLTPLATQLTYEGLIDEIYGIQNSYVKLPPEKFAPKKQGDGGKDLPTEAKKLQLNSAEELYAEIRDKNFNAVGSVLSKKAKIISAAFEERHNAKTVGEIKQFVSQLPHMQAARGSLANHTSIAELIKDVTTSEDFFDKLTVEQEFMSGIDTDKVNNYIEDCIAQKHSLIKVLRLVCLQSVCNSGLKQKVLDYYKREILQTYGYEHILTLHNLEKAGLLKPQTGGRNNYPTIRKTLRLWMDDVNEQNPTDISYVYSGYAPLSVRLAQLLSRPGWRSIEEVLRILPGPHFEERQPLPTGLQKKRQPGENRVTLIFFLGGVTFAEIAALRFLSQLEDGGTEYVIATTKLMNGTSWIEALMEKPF

Target	log2 fold change [1]	log2 fold change (crizotinib)	log2 fold change [2]	log2 fold change [3]	log2 fold change (duvelisib)	log2 fold change (gandotinib)	log2 fold change (tozasertib)	log2 fold change [4]	log2 fold change (doramapimod)	log2 fold change (ispinesib)	log2 fold change (bafetinib)	log2 fold change [5]	log2 fold change (nilotinib)	log2 fold change [6]	log2 fold change (dasatinib)	log2 fold change [7]	log2 fold change [8]	log2 fold change [9]	log2 fold change (tipifarnib)	log2 fold change (mubritinib)
USP7 (UniProt Q93009)	0.008	-0.311	0.147	0.07	0.046	-0.157	-0.077	0.146	-0.039	-0.175	-0.018	0.097	-0.076	-0.113	-0.272	-0.011	0.101	0.153	-0.139	0.068
XPO5 (UniProt Q9HAV4)	-0.008	-0.052	0.021	-0.026	0.007	-0.192	0.03	0.064	-0.043	-0.079	-0.037	0.036	-0.07	-0.118	-0.11	-0.054	0.026	0.004	-0.071	0.006
UBLCP1 (UniProt Q8WVY7)	0.063	0.068	-0.007	-0.034	0.03	-0.06	0.045	0.062	-0.061	0.126	0.016	-0.034	-0.101	0.074	-0.063	0.116	-0.052	0.006	-0.072	0.155
WDR41 (UniProt Q9HAD4)	0.01	-0.093	-0.064	-0.064	0.013	-0.035	-0.002	-0.02	-0.042	-0.172	-0.139	0.169	0	-0.076	-0.082	-0.017	0.012	-0.003	0.023	0.071
TOE1 (UniProt Q96GM8)	0.013	0	-0.221	0.211	-0.01	0.219	0.041	0.066	0.065	-0.021	0.301	0.033	0.152	0.178	0.097	0.017	-0.113	-0.072	-0.036	0.111
USP9X (UniProt Q93008)	-0.008	-0.159	-0.024	0.033	0.001	-0.125	0	0.053	0.016	-0.058	-0.016	0.071	-0.099	-0.056	-0.122	-0.004	-0.052	-0.021	-0.126	0.052
TXN2 (UniProt Q99757)	-0.001	0.128	-0.047	-0.317 (active)	0.031	0.105	0.009	-0.026	-0.034	0.028	-0.105	-0.104	0.034	-0.005	0.083	-0.048	0.227	0.013	0.059	0.009
TNFAIP8 isoform 4 (UniProt O95379)	0.005	0	0.122	-0.099	0.019	-0.073	-0.076	-0.046	-0.016	-0.046	-0.079	0.014	-0.045	-0.095	-0.109	0.007	0.047	0.005	-0.023	0.031
VPS33A (UniProt Q96AX1)	-0.031	-0.218	0.014	0.043	0.029	-0.091	0.036	0.049	-0.017	-0.154	-0.066	0.091	-0.071	-0.124	-0.123	-0.039	-0.019	-0.094	-0.064	0.098
WDR47 (UniProt O94967)	-0.024	0.048	0.024	-0.003	0.109	0.09	-0.052	-0.011	-0.034	0.025	0.042	0.004	0.02	-0.046	-0.036	0.067	0.002	0.033	0.039	-0.147
VARS2, A0A0G2JL52	0.004	0	0.06	0.018	0.012	-0.061	-0.034	0.025	0.048	-0.244 (active)	-0.051	0	-0.043	0.012	0.009	0.003	0.037	-0.021	-0.01	-0.049
TXNRD1 (UniProt Q16881)	0.075	-0.043	0.079	-0.053	0.047	-0.045	-0.036	-0.007	-0.028	-0.009	-0.012	-0.011	0.097	-0.013	-0.013	-0.002	0.067	0.021	-0.107	0.225 (active)
XRCC5 (UniProt P13010)	0.037	-0.086	0.047	0.077	-0.017	-0.001	0.177	0.179	0.064	-0.16	0.083	0.07	-0.12	-0.405	-0.118	-0.243	0.105	0.123	-0.082	-0.014
VPS51 (UniProt Q9UID3)	-0.009	-0.096	-0.003	0.05	0.006	-0.04	0.033	0.079	0.008	-0.115	0.009	0.039	-0.089	-0.037	-0.126	-0.042	-0.075	-0.008	-0.095	0.083
UFL1 (UniProt O94874)	0.05	-0.053	-0.043	0.067	0.005	-0.069	-0.016	0.106	-0.02	-0.025	0.032	0.018	-0.119	-0.009	-0.165	0.083	-0.013	-0.007	-0.052	0.062
VTA1 (UniProt Q9NP79)	0.032	-0.049	0.056	-0.019	0.019	-0.127	0.004	0.057	-0.021	-0.014	-0.035	0.081	-0.07	-0.011	-0.109	-0.005	0.035	0	-0.109	0.033
